# Measurements reported in PubChem BioAssay AID651719 (The Scripps Research Institute Molecular Screening Center, 2012).
# Screen size: about 360,000 compounds; about 1,600 (0.44%) were called active. The sample holds actives, similar compounds and a random draw of the others, so the mix is not that of the screen. Unmarked numbers belong to inactive results.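 How the source made its calls: active means inhibition above the screen-wide average plus 3 SD (cut at about 13% in these data); inactive means the rest.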
# Target: Galanin receptor type 3 (Homo sapiens) (UniProt O60755)
# Test: GalR3 antagonists in HEK293 cells, primary screen, cell-based, fluorescence readout (AID 651719);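 further: forskolin and galanin both at EC90 stimulate the cells; cAMP rise reported by CNG channel membrane potential dye signal; 0% = forskolin plus galanin with DMSO and 100% = forskolin alone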
# Details: HEK293 GalR3-CNG cAMP membrane potential fluorescence; at 3 µM; hits give high values; galR3 body fused to GalR1 C-terminus
# Sequence of Galanin receptor type 3 (Homo sapiens) (O60755 1-299 limits assumed): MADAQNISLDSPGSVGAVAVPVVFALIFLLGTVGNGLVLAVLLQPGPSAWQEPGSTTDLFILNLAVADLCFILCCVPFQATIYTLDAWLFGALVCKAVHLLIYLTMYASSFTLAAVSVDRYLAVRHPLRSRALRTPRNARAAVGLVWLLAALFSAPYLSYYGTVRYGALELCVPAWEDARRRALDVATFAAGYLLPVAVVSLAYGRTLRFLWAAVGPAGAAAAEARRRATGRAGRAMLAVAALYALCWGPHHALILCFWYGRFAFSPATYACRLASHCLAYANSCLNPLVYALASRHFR
row,SMILES,inhibition
1,Cc1nc2ccccc2cc1OCc1ccc(F)cc1,80% (active)
2,COC(=O)c1nc(NC(=O)c2ccc(C(C)(C)C)cc2)n[nH]1,-1.62%
3,COC(=O)CNC(=O)c1ccccc1[N+](=O)[O-],-2.07%
4,CCCn1nc(C(=O)Nc2ccc3nc(C)sc3c2)c2ccccc2c1=O,-5.64%
5,CCOC(=O)CN1C(=O)C(=O)c2cc(C)ccc21,-3.3%
6,COC(=O)c1ccc(CN2C(=O)[C@]3(OCCC=C[C@H]3C)c3c(Br)cccc32)cc1,-6.8%
7,COc1cc2c(cc1OC)C(Cc1cc(OC)c(OC)cc1[N+](=O)[O-])=NCC2,-6.44%
8,CCOc1ccc(C(=O)Nc2ccc(CN3CCOCC3)cc2)cc1Cl,-8.84%
9,COc1ccc(-c2ccc3c(n2)CCCN3S(=O)(=O)c2ccc(C)cc2)cc1,-6.68%
10,N#CC1=C(N)Oc2n[nH]c(CSc3ccccc3)c2C12C(=O)Nc1ccccc12 (stereo not given),-2.39%
11,O=S1(=O)c2ccc(Br)cc2-n2nncc2CN1Cc1cccc(Cl)c1,-7.46%
12,CSc1ccc(Oc2cccc3c2S(=O)(=O)N([C@H](C)c2ccccc2)C[C@@H](COCc2ccccc2)O3)cc1C,-3.93%
13,COC(=O)[C@]12C[C@H](CC(=O)NCc3ccc(OC)c(OC)c3)C(=O)N(Cc3ccccc3)C1=C[C@H](C(C)C)O[C@@H]2C1CC1,3.98%
14,O=C(Nc1ccc(CSc2ccccc2)cc1)c1ccc(CN2CCOCC2)cc1,95.3% (active)
15,CCCCNc1cccc2c1S(=O)(=O)N[C@@H](C)CO2,0.83%
16,O=C(/C=C/c1c(F)cccc1Cl)Nc1nn[nH]n1,13.1% (active)
17,Nc1ccn([C@@H]2O[C@H](C(=O)N[C@H]3CCCCNC3=O)[C@@H](O)[C@H]2O)c(=O)n1,-3.96%
18,CCc1ccc(C2=CC(=O)CC(C)(C)C2=O)cc1,-5.55%
19,COC(=O)[C@]12C[C@H](CC(=O)NCCCCc3ccccc3)C(=O)N(Cc3ccc4c(c3)OCO4)C1=C[C@H](C(C)(C)C)O[C@@H]2C,-7.85%
20,COc1cc(C(=S)NC2CCCCC2)ccc1O,-5.5%
21,Cc1nc(N)sc1N=Nc1c(C)n(C)n(-c2ccccc2)c1=O,-1.11%
22,O=C(NCc1ccccc1)[C@H]1CCCN1C(=O)[C@H]1CCCN1C(=O)c1cc(F)cc(F)c1,-0.96%
23,CCCCOCC1CN(CCCC)S(=O)(=O)c2c(Oc3ccc(F)cc3)cccc2O1 (stereo not given),2.7%
24,COc1cc(NC(=O)c2cc([N+](=O)[O-])ccc2Br)ccc1NC(=O)c1ccco1,22.4% (active)

row,SMILES,inhibition
1,CC(=O)c1c(C)[nH]c(C(=O)COC(=O)c2cccc(S(=O)(=O)N(C)c3ccccc3)c2)c1C,78.8% (active)
2,Cc1noc(C)c1NC(=O)Nc1ccc2c(c1)C(=O)N([C@H](C)CO)C[C@H](C)[C@H](CN(C)Cc1ccncc1)OCCCC[C@@H](C)O2,-3.2%
3,CC[C@H](NC(=O)[C@H](Cc1ccccc1)NC(=O)[C@H]1O[C@@H](n2cnc3c(=O)[nH]c(N)nc32)[C@H](O)[C@@H]1O)c1ccccc1,-6.3%
4,COC(=O)[C@]12C[C@H](CC(=O)NCc3cccc(C(F)(F)F)c3)C(=O)N(Cc3ccc4c(c3)OCO4)C1=C[C@H](COCc1ccccc1)O[C@@H]2C,-4.92%
5,Cc1ccc(S(=O)(=O)N2CCN(C(=O)COC(=O)c3c(C)noc3C)CC2)c(C)c1,-3.17%
6,C=CC[C@]12C[C@@]3(O[C@H](c4ccc(C(F)(F)F)cc4)N=C3C[C@H](c3ccc(OC)cc3)[C@H]1C)N(C1CCN(Cc3ccccc3)CC1)C2=O,-4.57%
7,Cc1ccc(N)cc1CN1CCN(c2ncc(Cc3ccccc3)cn2)CC1,3.95%
8,Cc1ccc(S(=O)(=O)N2CCCCC2)cc1NC(=O)[C@@H]1CCCN1C(=O)c1cccs1,-1.7%
9,Cc1cccc(N2CCN(C(c3ccccc3)c3nnnn3CC3CCCO3)CC2)c1C (stereo not given),-2.6%
10,COc1ccccc1NC(=S)N1CCN(C(c2ccccc2)c2ccccc2)CC1,-3.76%
11,COc1ccccc1-c1c(C#N)c(N)nc2c1CCC2,-3.19%
12,CC(C)(CNC(=O)c1ccc(Cl)c(S(=O)(=O)N2CCc3ccccc3C2)c1)N1CCOCC1,98.3% (active)
13,NC(=O)c1ncn([C@@H]2O[C@H](C(=O)O)[C@@H](O)[C@H]2O)n1,-7.36%
14,Cc1cc(C)c(C#N)c(SCc2ccc3c(c2)OCO3)n1,-0.74%
15,Cc1nnc(SCC(=O)NNC(=O)c2ccc(Cl)cc2)n1CC1CCCO1 (stereo not given),-3.6%
16,O=C1COc2ccc(C(=O)COC(=O)c3ccccc3Cl)cc2N1,-5.73%
17,CSc1nc(N(C)NC(=O)c2cccc(C)c2)c2ccccc2n1,17.1% (active)
18,O=C1COc2ccc(C(=O)COC(=O)CCOc3ccccc3)cc2N1,-1.45%
19,CC(=O)c1ccc(S(=O)(=O)NCC2CCN(C(=O)C(=O)c3cccs3)CC2)cc1,-4.03%
20,COC(=O)C1=C(C)N(Cc2cccc(C(F)(F)F)c2)C(=NCc2ccccc2)NC1c1ccccc1C(F)(F)F (stereo not given),-3.46%
21,COCc1[nH]nc2c1C(c1ccccc1)N(c1ccccc1)C2=O (stereo not given),-6.8%
22,CCNC(=S)Nc1ccc(OC(F)(F)F)cc1,13.5% (active)
23,CC(C)[C@@H](C)/C=C/[C@@H](C)[C@H]1CC[C@@H]2[C@]1(C)CCC1[C@]23C=C[C@]2(C[C@@H](O)CC[C@]12C)N(c1ccc([N+](=O)[O-])cn1)O3 (stereo not given in full),2.02%
24,C[C@H](CO)N1C[C@H](C)[C@@H](CN(C)C(=O)Nc2ccccc2F)OCc2cn(nn2)CCCC1=O,-5.31%

row,SMILES,inhibition
1,COc1cccc(C(=O)OCC(=O)c2[nH]c(C)c(C(C)=O)c2C)c1,-7.96%
2,O=C(CC1C(=O)NCCN1CC(c1ccccc1)c1ccccc1)NCCc1cn[nH]c1 (stereo not given),13.4% (active)
3,COC(=O)[C@]1(Cc2ccccc2)NC=C(C(=O)c2ccccc2)[C@@H]1c1cccc(OC)c1,-6.78%
4,COc1ccccc1-c1ccc([C@@H]2C[C@H]3[C@H](CON3C)CN2S(=O)(=O)c2cc(Cl)cc(Cl)c2)cc1,-6.77%
5,COC(=O)[C@H](CC(C)C)NS(=O)(=O)c1c(F)cccc1F,-4.91%
6,CN1C(=O)C(Br)(Br)CC1c1cccnc1 (stereo not given),-8.3%
7,COC(=O)[C@]12C[C@H](CC(=O)NCCc3ccccc3OC)C(=O)N(Cc3ccccc3)C1=C[C@H](C(C)C)O[C@@H]2C1CC1,-6.79%
8,CSc1nc2c(c(=O)[nH]1)C(c1cccc(Cl)c1Cl)CC(=O)N2 (stereo not given),12.2%
9,CCCNC(=O)C1(C)CCN1C(=O)Cc1ccc(-c2ccccc2)cc1 (stereo not given),-4.21%
10,Cc1ccc(F)cc1NC(=O)CSCc1c(C)noc1C,-4.98%
11,CSc1ccc(-c2c(C#N)c(N)nc3c2c(C)nn3-c2ccccc2)cc1,-3%
12,CCCCCCCCN1C(=O)[C@@H](CC(=O)NCCCC)C[C@@]2(C(=O)OC)C1=C[C@H](C(C)(C)C)O[C@@H]2C,-5.71%
13,CN(Cc1cccnc1)C(=O)c1cc(COc2ccc3ncccc3c2)on1,91.7% (active)
14,Cn1cnc([N+](=O)[O-])c1Nc1ccccc1O,13.4% (active)
15,Cc1c(C=O)c2ccccc2n1CC(=O)O,12.7% (active)
16,Cc1occc(=O)c1OCc1ccc(F)cc1,5.85%
17,COc1ccc(N2CCN(C(=O)c3ccccc3NC(=O)C3=C(C)OCCS3)CC2)cc1,-6.97%
18,Cc1ccc2nc(-c3ccc(CN4CCC(n5cc(-c6ccccc6)[nH]c5=O)CC4)cc3)c(-c3ccccc3)nc2c1,-5.31%
19,CN1C(=O)C2CC(O)C(SC3CC4C(=O)N(C)C(=O)C4CC3O)CC2C1=O (stereo not given),-2.8%
20,CCCOc1ccc(Cc2c(Cl)nc(SC)nc2NC)cc1,63.8% (active)
21,O=C(NCc1ccccc1)[C@H]1CCCN1C(=O)[C@@H]1CCCN1C(=O)c1ccc(Cl)cc1Cl,-7.72%
22,COC(=O)c1cc2c(c3c4cc(F)ccc4n(S(=O)(=O)c4ccccc4)c13)C(=O)N(Cc1ccccc1OC)C2,-5.48%
23,NC(=O)c1ccc(NC(=O)COC(=O)C(Cc2ccccc2)NC(=O)c2ccccc2)cc1 (stereo not given),15.4% (active)
24,CCOc1ccc(C(C)=O)cc1COC(=O)c1cnc(Cl)c(Cl)c1,13.8% (active)

row,SMILES,inhibition
1,N#Cc1c(N)nc2c3c(sc(=N)c2c1N)NC(=O)CC3c1ccccc1Cl (stereo not given),62.4% (active)
2,Nc1ncnc2c1ncn2[C@@H]1O[C@H](C(=O)NCC(F)(F)F)[C@@H](O)[C@H]1O,-9.69%
3,Cn1c(N)c(C(=O)COC(=O)c2ccc3ccccc3c2)c(=O)n(C)c1=O,-4.21%
4,O=C(Nc1ccccc1C(=O)N1CCOCC1)c1ccc(CSc2ccccc2)cc1,-0.11%
5,O=C(NCc1ccccc1)[C@@H]1CCCN1C(=O)[C@@H](NS(=O)(=O)c1ccc(F)cc1F)C1CCCCC1,-7.14%
6,Cc1nc(NC(=O)C(C)(C)C)sc1[N+](=O)[O-],-6.84%
7,CCOC(=O)/C=C/c1ccccc1O,-6.85%
8,COc1ccc(Cl)cc1NC(=O)[C@@H]1CCCN1C(=O)c1cccs1,-4.08%
9,C[C@@H](CN1C2=NC[C@@H](Cc3ccccc3)N2C[C@H]1Cc1ccc(O)cc1)NC(=O)CCC1CCCCC1,-7.8%
10,COc1cc(C(=O)Nn2c(O)c(C3=c4ccccc4=NC3=O)sc2=S)ccc1O,19.3% (active)
11,Nc1[nH]c(C(=O)c2ccc(Br)cc2)c(-c2ccc3c(c2)OCO3)c1C(=O)NCCc1c[nH]c2ccccc12,-6.84%
12,Cc1c(N=Nc2ccc(N(C)C)cc2)c(=O)n(-c2ccccc2)n1C,4.41%
13,Cn1nccc1C(=O)NC1CCCc2c1cnn2-c1ccc(F)cc1F (stereo not given),99.2% (active)
14,COc1ccc(C2CC(c3cccs3)=Nc3ccccc3S2)cc1OC (stereo not given),-5.75%
15,CC(=O)N1C[C@@H](CO)[C@@H](N(C)C(=O)C(C)(C)C)C[C@H]1c1ccccc1Br,-3.56%
16,COc1cc2c(cc1OC)C(/C=C/c1ccco1)=NCC2,-5.84%
17,CCOC(=O)N1CCN(C(=O)C[C@H]2C[C@@]3(C(=O)OC)C(=C[C@H](C4CCCC4)O[C@@H]3C)N(Cc3ccccc3)C2=O)CC1,-2.22%
18,O=C(NC(Nc1nc2ccc([N+](=O)[O-])cc2s1)(C(F)(F)F)C(F)(F)F)c1ccccc1,20% (active)
19,COC(=O)c1c(-c2ccc(OC)cc2)c2c(c3c4ccccc4n(S(=O)(=O)c4ccc(C)cc4)c13)C(=O)N(C)C2,-6.49%
20,Nc1ncnc2c1ncn2[C@@H]1O[C@H](C(=O)N2CCSC2)[C@@H](O)[C@H]1O,-5.85%
21,CCCN1Cc2cccc(C(=O)NCc3ccccc3)c2C1=O,-3.84%
22,CC1(C)OC(=O)C2=C(CC(CCc3ccccc3)OC2c2ccc(Cl)cc2)O1 (stereo not given),-5.79%
23,CC(=NNC(N)=O)c1ccc(Cl)c(-n2cccc2)c1,-8.67%
